What all share (test): PBM; 200 nM protein, PBS
Holding throughout (conditions): dsDNA, one strand shown

Assay [1] addresses HESX1 (Homo sapiens, UniProt Q9UBX0 95-180, R165K).
Assay [2] has as its target SHOX (Homo sapiens, UniProt O15266 103-189).
The target of assay [3] is ALX4 (Homo sapiens, UniProt Q9H161 200-286, Q225E).
For assay [4], the target named is HESX1 (Homo sapiens, UniProt Q9UBX0 95-180).
The target of assay [5] is MSX2 (Homo sapiens, UniProt P35548 130-214, R199I).
Assay [6] has as its target ALX1 (Homo sapiens, UniProt Q15699 118-204, L144V).
The target in assay [7] is ALX3 (Homo sapiens, UniProt O95076 139-225, N203Q).
Assay [8] has as its target SHOX (Homo sapiens, UniProt O15266 103-189, R173C).
In assay [9] the target is ALX1 (Homo sapiens, UniProt Q15699 118-204, L144R).
The target of assay [10] is ALX3 (Homo sapiens, UniProt O95076 139-225).
Assay [11] concerns the target PROP1 (Homo sapiens, UniProt O75360 56-141).
For assay [12], the target named is HESX1 (Homo sapiens, UniProt Q9UBX0 95-180, R109Q).
Assay [13] addresses PROP1 (Homo sapiens, UniProt O75360 56-141, R99H).
The target of assay [14] is ALX3 (Homo sapiens, UniProt O95076 139-225, L168Q).
In assay [15] the target is HESX1 (Homo sapiens, UniProt Q9UBX0 95-180, P111T).
Assay [16] addresses ALX3 (Homo sapiens, UniProt O95076 139-225, L168V).
In assay [17] the target is PROP1 (Homo sapiens, UniProt O75360 56-141, F88S).
Assay [18] has as its target HESX1 (Homo sapiens, UniProt Q9UBX0 95-180, F115L).
Assay [19] deals with ALX1 (Homo sapiens, UniProt Q15699 118-204).
Assay [20] deals with ALX3 (Homo sapiens, UniProt O95076 139-225, N203S).
Sequence of ALX3 (Homo sapiens, UniProt O95076 139-225, N203S) (O95076 139-225 N203S): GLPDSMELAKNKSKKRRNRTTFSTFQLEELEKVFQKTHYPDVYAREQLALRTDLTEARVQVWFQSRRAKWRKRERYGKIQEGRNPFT

Sequence of SHOX (Homo sapiens, UniProt O15266 103-189) (O15266 103-189): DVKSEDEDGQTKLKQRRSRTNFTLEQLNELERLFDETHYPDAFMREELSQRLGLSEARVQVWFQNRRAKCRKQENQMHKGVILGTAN
Sequence of PROP1 (Homo sapiens, UniProt O75360 56-141, R99H) (O75360 56-141 R99H): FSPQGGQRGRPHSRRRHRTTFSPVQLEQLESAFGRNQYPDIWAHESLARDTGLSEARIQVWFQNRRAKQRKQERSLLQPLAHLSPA
Sequence of ALX3 (Homo sapiens, UniProt O95076 139-225, L168V) (O95076 139-225 L168V): as the sequence (O95076 139-225 N203S) above, with L30V, S65N counted along it
Sequence of HESX1 (Homo sapiens, UniProt Q9UBX0 95-180, R109Q) (Q9UBX0 95-180 R109Q): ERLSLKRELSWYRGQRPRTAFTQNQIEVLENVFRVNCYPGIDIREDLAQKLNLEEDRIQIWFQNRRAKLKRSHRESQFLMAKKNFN
Sequence of HESX1 (Homo sapiens, UniProt Q9UBX0 95-180, P111T) (Q9UBX0 95-180 P111T): as the sequence (Q9UBX0 95-180 R109Q) above, with Q15R, P17T counted along it
Sequence of ALX1 (Homo sapiens, UniProt Q15699 118-204) (Q15699 118-204): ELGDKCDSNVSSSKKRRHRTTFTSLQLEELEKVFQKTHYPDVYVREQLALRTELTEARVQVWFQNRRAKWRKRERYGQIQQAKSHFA
Sequence of HESX1 (Homo sapiens, UniProt Q9UBX0 95-180, F115L) (Q9UBX0 95-180 F115L): as the sequence (Q9UBX0 95-180 R109Q) above, with Q15R, F21L counted along it
Sequence of ALX1 (Homo sapiens, UniProt Q15699 118-204, L144R) (Q15699 118-204 L144R): as the sequence (Q15699 118-204) above, with L27R counted along it
Sequence of ALX4 (Q9H161 200-286 Q225E): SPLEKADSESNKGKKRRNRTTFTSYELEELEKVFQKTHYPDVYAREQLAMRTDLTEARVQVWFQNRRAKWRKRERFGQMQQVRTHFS
Sequence of ALX3 (Homo sapiens, UniProt O95076 139-225) (O95076 139-225): as the sequence (O95076 139-225 N203S) above, with S65N counted along it
Sequence of PROP1 (Homo sapiens, UniProt O75360 56-141, F88S) (O75360 56-141 F88S): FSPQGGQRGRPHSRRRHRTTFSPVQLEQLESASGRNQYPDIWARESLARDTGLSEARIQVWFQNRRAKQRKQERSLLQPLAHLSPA
Sequence of PROP1 (Homo sapiens, UniProt O75360 56-141) (O75360 56-141): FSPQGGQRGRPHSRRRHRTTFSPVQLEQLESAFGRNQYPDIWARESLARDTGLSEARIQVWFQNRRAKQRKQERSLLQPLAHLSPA
Sequence of ALX1 (Homo sapiens, UniProt Q15699 118-204, L144V) (Q15699 118-204 L144V): as the sequence (Q15699 118-204) above, with L27V counted along it
Sequence of SHOX (Homo sapiens, UniProt O15266 103-189, R173C) (O15266 103-189 R173C): as the sequence (O15266 103-189) above, with R71C counted along it
Sequence of ALX3 (Homo sapiens, UniProt O95076 139-225, N203Q) (O95076 139-225 N203Q): as the sequence (O95076 139-225 N203S) above, with S65Q counted along it
Sequence of ALX3 (Homo sapiens, UniProt O95076 139-225, L168Q) (O95076 139-225 L168Q): as the sequence (O95076 139-225 N203S) above, with L30Q, S65N counted along it
Sequence of HESX1 (Homo sapiens, UniProt Q9UBX0 95-180, R165K) (Q9UBX0 95-180 R165K): as the sequence (Q9UBX0 95-180 R109Q) above, with Q15R, R71K counted along it
Sequence of MSX2 (P35548 130-214 R199I): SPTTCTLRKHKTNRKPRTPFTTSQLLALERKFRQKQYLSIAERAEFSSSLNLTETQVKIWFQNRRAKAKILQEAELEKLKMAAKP
Sequence of HESX1 (Homo sapiens, UniProt Q9UBX0 95-180) (Q9UBX0 95-180): as the sequence (Q9UBX0 95-180 R109Q) above, with Q15R counted along it

On to ATAATTGG, for which the binding signal in assay [1] is 13.5 upbm affinity estimate (log intensity, higher = more binding, comparable within an allelic series); in assay [2], 12.6 upbm affinity estimate (log intensity, higher = more binding, comparable within an allelic series); in [3] it was 13.7 upbm affinity estimate (log intensity, higher = more binding, comparable within an allelic series); in assay [4], 13.4 upbm affinity estimate (log intensity, higher = more binding, comparable within an allelic series); in assay [5] it was 13.1 upbm affinity estimate (log intensity, higher = more binding, comparable within an allelic series); in [6], 12 upbm affinity estimate (log intensity, higher = more binding, comparable within an allelic series). Besides, the binding signal in [7] was 8.37 upbm affinity estimate (log intensity, higher = more binding, comparable within an allelic series); in assay [8], 9.98 upbm affinity estimate (log intensity, higher = more binding, comparable within an allelic series); in assay [9], 11.7 upbm affinity estimate (log intensity, higher = more binding, comparable within an allelic series); in assay [10], 12.6 upbm affinity estimate (log intensity, higher = more binding, comparable within an allelic series); in assay [11] it was 11.7 upbm affinity estimate (log intensity, higher = more binding, comparable within an allelic series); in assay [12], 10 upbm affinity estimate (log intensity, higher = more binding, comparable within an allelic series). Besides, the binding signal in assay [13] was 12 upbm affinity estimate (log intensity, higher = more binding, comparable within an allelic series); in assay [14], 10.9 upbm affinity estimate (log intensity, higher = more binding, comparable within an allelic series); in assay [15] it was 12.1 upbm affinity estimate (log intensity, higher = more binding, comparable within an allelic series); in assay [16], 10.4 upbm affinity estimate (log intensity, higher = more binding, comparable within an allelic series); in [17] it was 7.6 upbm affinity estimate (log intensity, higher = more binding, comparable within an allelic series); in assay [18] it was 8.41 upbm affinity estimate (log intensity, higher = more binding, comparable within an allelic series). Further, the binding signal was 12.6 upbm affinity estimate (log intensity, higher = more binding, comparable within an allelic series) in assay [19] and 8.55 upbm affinity estimate (log intensity, higher = more binding, comparable within an allelic series) in assay [20].
Regarding CAATTAGA, the binding signal in assay [1] was 12.3 upbm affinity estimate (log intensity, higher = more binding, comparable within an allelic series); in assay [2] it was 11.9 upbm affinity estimate (log intensity, higher = more binding, comparable within an allelic series); in assay [3], 12.8 upbm affinity estimate (log intensity, higher = more binding, comparable within an allelic series); in [4], 12.5 upbm affinity estimate (log intensity, higher = more binding, comparable within an allelic series); in [5], 12.6 upbm affinity estimate (log intensity, higher = more binding, comparable within an allelic series); in [6] it was 11.4 upbm affinity estimate (log intensity, higher = more binding, comparable within an allelic series). Also, the binding signal is 8.27 upbm affinity estimate (log intensity, higher = more binding, comparable within an allelic series) in [7]; 9.38 upbm affinity estimate (log intensity, higher = more binding, comparable within an allelic series) in [8]; 11.1 upbm affinity estimate (log intensity, higher = more binding, comparable within an allelic series) in assay [9]; 12.4 upbm affinity estimate (log intensity, higher = more binding, comparable within an allelic series) in assay [10]; 11.4 upbm affinity estimate (log intensity, higher = more binding, comparable within an allelic series) in assay [11]; 8.75 upbm affinity estimate (log intensity, higher = more binding, comparable within an allelic series) in assay [12]. Further, the binding signal in [13] is 11.4 upbm affinity estimate (log intensity, higher = more binding, comparable within an allelic series); in assay [14] it was 10.4 upbm affinity estimate (log intensity, higher = more binding, comparable within an allelic series); in assay [15], 10.9 upbm affinity estimate (log intensity, higher = more binding, comparable within an allelic series); in assay [16] it was 9.72 upbm affinity estimate (log intensity, higher = more binding, comparable within an allelic series); in [17] it was 7.51 upbm affinity estimate (log intensity, higher = more binding, comparable within an allelic series); in [18], 7.65 upbm affinity estimate (log intensity, higher = more binding, comparable within an allelic series). The binding signal is 12.2 upbm affinity estimate (log intensity, higher = more binding, comparable within an allelic series) in [19] and 8.34 upbm affinity estimate (log intensity, higher = more binding, comparable within an allelic series) in assay [20].
As for AATTAGTG, the binding signal in assay [1] was 12.1 upbm affinity estimate (log intensity, higher = more binding, comparable within an allelic series); in assay [2] it was 12 upbm affinity estimate (log intensity, higher = more binding, comparable within an allelic series); in assay [3] it was 13.2 upbm affinity estimate (log intensity, higher = more binding, comparable within an allelic series); in [4] it was 12.2 upbm affinity estimate (log intensity, higher = more binding, comparable within an allelic series); in [5], 12.6 upbm affinity estimate (log intensity, higher = more binding, comparable within an allelic series); in assay [6] it was 11.8 upbm affinity estimate (log intensity, higher = more binding, comparable within an allelic series). Also, the binding signal in assay [7] is 8.36 upbm affinity estimate (log intensity, higher = more binding, comparable within an allelic series); in assay [8], 9.65 upbm affinity estimate (log intensity, higher = more binding, comparable within an allelic series); in assay [9] it was 11.4 upbm affinity estimate (log intensity, higher = more binding, comparable within an allelic series); in [10], 12.4 upbm affinity estimate (log intensity, higher = more binding, comparable within an allelic series); in assay [11], 11.3 upbm affinity estimate (log intensity, higher = more binding, comparable within an allelic series); in assay [12] it was 9.26 upbm affinity estimate (log intensity, higher = more binding, comparable within an allelic series). Also, the binding signal in assay [13] is 11.4 upbm affinity estimate (log intensity, higher = more binding, comparable within an allelic series); in [14] it was 10.7 upbm affinity estimate (log intensity, higher = more binding, comparable within an allelic series); in assay [15], 10.9 upbm affinity estimate (log intensity, higher = more binding, comparable within an allelic series); in assay [16], 10.1 upbm affinity estimate (log intensity, higher = more binding, comparable within an allelic series); in [17], 7.69 upbm affinity estimate (log intensity, higher = more binding, comparable within an allelic series); in assay [18], 7.88 upbm affinity estimate (log intensity, higher = more binding, comparable within an allelic series). Also, the binding signal in assay [19] is 12.5 upbm affinity estimate (log intensity, higher = more binding, comparable within an allelic series); in assay [20] it was 8.46 upbm affinity estimate (log intensity, higher = more binding, comparable within an allelic series).
For CCCAATTA, the binding signal in assay [1] is 13.2 upbm affinity estimate (log intensity, higher = more binding, comparable within an allelic series); in [2], 12.5 upbm affinity estimate (log intensity, higher = more binding, comparable within an allelic series); in assay [3] it was 13.5 upbm affinity estimate (log intensity, higher = more binding, comparable within an allelic series); in assay [4] it was 13.1 upbm affinity estimate (log intensity, higher = more binding, comparable within an allelic series); in assay [5] it was 13 upbm affinity estimate (log intensity, higher = more binding, comparable within an allelic series); in assay [6] it was 11.9 upbm affinity estimate (log intensity, higher = more binding, comparable within an allelic series). Besides, the binding signal in assay [7] was 8.37 upbm affinity estimate (log intensity, higher = more binding, comparable within an allelic series); in assay [8], 9.78 upbm affinity estimate (log intensity, higher = more binding, comparable within an allelic series); in [9] it was 11.6 upbm affinity estimate (log intensity, higher = more binding, comparable within an allelic series); in [10] it was 12.6 upbm affinity estimate (log intensity, higher = more binding, comparable within an allelic series); in assay [11], 11.6 upbm affinity estimate (log intensity, higher = more binding, comparable within an allelic series); in assay [12] it was 9.78 upbm affinity estimate (log intensity, higher = more binding, comparable within an allelic series). Moreover, the binding signal is 11.8 upbm affinity estimate (log intensity, higher = more binding, comparable within an allelic series) in [13]; 10.7 upbm affinity estimate (log intensity, higher = more binding, comparable within an allelic series) in [14]; 11.7 upbm affinity estimate (log intensity, higher = more binding, comparable within an allelic series) in assay [15]; 10.2 upbm affinity estimate (log intensity, higher = more binding, comparable within an allelic series) in [16]; 7.5 upbm affinity estimate (log intensity, higher = more binding, comparable within an allelic series) in assay [17]; 8.14 upbm affinity estimate (log intensity, higher = more binding, comparable within an allelic series) in assay [18]. Also, the binding signal in assay [19] is 12.5 upbm affinity estimate (log intensity, higher = more binding, comparable within an allelic series); in [20], 8.52 upbm affinity estimate (log intensity, higher = more binding, comparable within an allelic series).
In the case of AATTAGCC, the binding signal was 11.4 upbm affinity estimate (log intensity, higher = more binding, comparable within an allelic series) in assay [1]; 11.9 upbm affinity estimate (log intensity, higher = more binding, comparable within an allelic series) in assay [2]; 12.6 upbm affinity estimate (log intensity, higher = more binding, comparable within an allelic series) in assay [3]; 11.5 upbm affinity estimate (log intensity, higher = more binding, comparable within an allelic series) in assay [4]; 12.1 upbm affinity estimate (log intensity, higher = more binding, comparable within an allelic series) in assay [5]; 11.2 upbm affinity estimate (log intensity, higher = more binding, comparable within an allelic series) in assay [6]. The binding signal in assay [7] is 8.15 upbm affinity estimate (log intensity, higher = more binding, comparable within an allelic series); in [8] it was 9.22 upbm affinity estimate (log intensity, higher = more binding, comparable within an allelic series); in assay [9], 10.8 upbm affinity estimate (log intensity, higher = more binding, comparable within an allelic series); in [10], 12.3 upbm affinity estimate (log intensity, higher = more binding, comparable within an allelic series); in assay [12], 8.71 upbm affinity estimate (log intensity, higher = more binding, comparable within an allelic series); in [13], 10.8 upbm affinity estimate (log intensity, higher = more binding, comparable within an allelic series). Besides, the binding signal is 10.1 upbm affinity estimate (log intensity, higher = more binding, comparable within an allelic series) in [14]; 10.2 upbm affinity estimate (log intensity, higher = more binding, comparable within an allelic series) in assay [15]; 9.65 upbm affinity estimate (log intensity, higher = more binding, comparable within an allelic series) in assay [16]; 7.46 upbm affinity estimate (log intensity, higher = more binding, comparable within an allelic series) in [18]; 12.4 upbm affinity estimate (log intensity, higher = more binding, comparable within an allelic series) in assay [19]; 8.23 upbm affinity estimate (log intensity, higher = more binding, comparable within an allelic series) in assay [20].
For the sequence AATTAACG, the binding signal in assay [1] is 11.7 upbm affinity estimate (log intensity, higher = more binding, comparable within an allelic series); in assay [2], 11.6 upbm affinity estimate (log intensity, higher = more binding, comparable within an allelic series); in assay [3], 13 upbm affinity estimate (log intensity, higher = more binding, comparable within an allelic series); in assay [4], 11.7 upbm affinity estimate (log intensity, higher = more binding, comparable within an allelic series); in assay [5], 12.2 upbm affinity estimate (log intensity, higher = more binding, comparable within an allelic series); in assay [6], 11.6 upbm affinity estimate (log intensity, higher = more binding, comparable within an allelic series). Also, the binding signal in [7] was 8.41 upbm affinity estimate (log intensity, higher = more binding, comparable within an allelic series); in assay [8], 9.39 upbm affinity estimate (log intensity, higher = more binding, comparable within an allelic series); in assay [9], 11.2 upbm affinity estimate (log intensity, higher = more binding, comparable within an allelic series); in assay [10] it was 12.5 upbm affinity estimate (log intensity, higher = more binding, comparable within an allelic series); in assay [11], 11.3 upbm affinity estimate (log intensity, higher = more binding, comparable within an allelic series); in assay [12] it was 8.98 upbm affinity estimate (log intensity, higher = more binding, comparable within an allelic series). The binding signal in [13] is 11.2 upbm affinity estimate (log intensity, higher = more binding, comparable within an allelic series); in assay [14] it was 10.5 upbm affinity estimate (log intensity, higher = more binding, comparable within an allelic series); in assay [15] it was 10.4 upbm affinity estimate (log intensity, higher = more binding, comparable within an allelic series); in [16] it was 10.1 upbm affinity estimate (log intensity, higher = more binding, comparable within an allelic series); in [17], 7.84 upbm affinity estimate (log intensity, higher = more binding, comparable within an allelic series); in assay [18] it was 7.64 upbm affinity estimate (log intensity, higher = more binding, comparable within an allelic series). Moreover, the binding signal is 12.2 upbm affinity estimate (log intensity, higher = more binding, comparable within an allelic series) in assay [19] and 8.55 upbm affinity estimate (log intensity, higher = more binding, comparable within an allelic series) in assay [20].
